The list is not random: actives were taken first. Their share in the collection is about 12%.
Lmaj promast: inhibitors of Leishmania major promastigote growth | 200,000 tested, 9% active | Leishmania major promastigotes, resazurin fluorescence viability | inhibition, % at 10 µM; in the data active = inhibition above about 50%;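 note: promastigotes grown with compound for 44 hours at 28 °C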
WT yeast gro inh: growth inhibition of WT yeast, mitochondrial fusion screen; inhibition, % at 10 µM; 190,000 tested, 2.1% active; mitochondrial fusion phenotypic screen, WT strain; in the data active = inhibition above about 58%; tested in S. cerevisiae
ROMK mod: modulates human ROMK potassium channel activity. 130,000 tested, 2% active. P48048. AID 1918. B-score at 10 µM. Tet-inducible ROMK, thallium flux fluorescence; actives lie on both sides;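 active = signal ratio slope over the read window, or its plate-corrected B-score, at least 3 SD from the plate mean, either direction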;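 note: B-score of the F/F0 ratio slope over 7 to 12 s after thallium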
Target sequence (P48048 whole entry, looked up): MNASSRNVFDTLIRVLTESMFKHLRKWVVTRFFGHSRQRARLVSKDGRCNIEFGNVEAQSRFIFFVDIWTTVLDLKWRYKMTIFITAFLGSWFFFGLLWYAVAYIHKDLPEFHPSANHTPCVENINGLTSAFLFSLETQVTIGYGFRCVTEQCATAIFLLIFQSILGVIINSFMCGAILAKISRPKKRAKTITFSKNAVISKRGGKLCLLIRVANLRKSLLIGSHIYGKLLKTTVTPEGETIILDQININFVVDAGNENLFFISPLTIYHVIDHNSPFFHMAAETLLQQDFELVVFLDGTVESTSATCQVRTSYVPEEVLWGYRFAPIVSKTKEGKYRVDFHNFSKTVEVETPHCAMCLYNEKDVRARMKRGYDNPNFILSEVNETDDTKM
Cl transport mod: modulators of human KCC2 chloride dependent transport. Q9H2X9. KCC2 cells, thallium flux FluoZin-2 fluorescence. B-score of Tl+ flux slope (higher = more flux/activation; lower = inhibition) at 10 µM. 190,000 tested, 2.2% active;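 active = thallium flux slope and its plate-corrected score both differing from the plate sample mean at a set confidence after two filtering rounds, in either direction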;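 note: slope of fluorescence scaled to starting intensity during 10 to 20 s after thallium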
Calpain2 inh: blocks pig calpain II enzyme activity; purified calpain II, fluorogenic peptide substrate, 30 min; inhibition, % at 16 µM; 220,000 tested, 0.37% active; AID 1236;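 active = inhibition above about 50%, limit read from the data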
* = called active by the depositor.

Results for O=C(Oc1cccc2c(O)cccc12)c1ccccc1 ?
Lmaj promast: 13; WT yeast gro inh: 60*; Cl transport mod: -2; Calpain2 inh: 5

How did CCOC(=O)C1(Cc2ccccc2)CCN(C2Cc3ccccc3C2)CC1 do in these assays?
Lmaj promast: 83*; WT yeast gro inh: 1; ROMK mod: -1.4; Cl transport mod: 0.29; Calpain2 inh: -30

What do the screens show for `COc1ccccc1N(CC(=O)NCCC1=CCCCC1)S(=O)(=O)c1ccccc1`?
Lmaj promast: 32; WT yeast gro inh: 40; ROMK mod: 0.15; Cl transport mod: -1.2; Calpain2 inh: 19

What do the screens show for `O=C1NCCN1Cc1ccc(F)cc1`?
Lmaj promast: -2; WT yeast gro inh: 1; ROMK mod: 2.6; Cl transport mod: 0.0079; Calpain2 inh: -38

What do the screens show for `Cn1cc(/C=C/C(=O)c2ccccc2)c2ccccc21`?
Cl transport mod: -0.02; Calpain2 inh: 35

What do the screens show for `COc1cc2oc3ccccc3c2cc1N(CC(=O)N(C)C)S(=O)(=O)c1ccc(C)cc1`?
Lmaj promast: 66*; WT yeast gro inh: -38; ROMK mod: 0.01; Cl transport mod: -0.87; Calpain2 inh: -45

How did COc1ccccc1/C=[N+](\[O-])C1SC(=S)N(C)C1(C)C (stereo not given) do in these assays?
ROMK mod: 0.75; Cl transport mod: -0.05; Calpain2 inh: -3

What do the screens show for `NC(=S)NC1CCS(=O)(=O)C1` (stereo not given)?
Lmaj promast: -3; WT yeast gro inh: 4; ROMK mod: 1.1; Cl transport mod: 0.22; Calpain2 inh: 8

What do the screens show for `O=C(CN1CCN(C2CCCCC2)CC1)Nc1ccc(Br)cc1`?
Lmaj promast: 88*; WT yeast gro inh: -7; ROMK mod: -0.23; Cl transport mod: 0.43; Calpain2 inh: -19

Results for CC(C)Nc1nnc(SCC(=O)Nc2ccc3c(c2)C(=O)c2ccccc2C3=O)s1 ?
Lmaj promast: 97*; WT yeast gro inh: 42; Cl transport mod: -0.084; Calpain2 inh: -62

Results for O=C(Nc1ncc(Cc2ccc(C(F)(F)F)cc2)s1)c1ccc(-c2cccc([N+](=O)[O-])c2)o1 ?
Lmaj promast: 90*; WT yeast gro inh: 15; Cl transport mod: -0.58; Calpain2 inh: 5

Results for CCc1cccc(C)c1NC(=O)CSc1nnc(-c2cc3cc(Br)ccc3o2)n1CC ?
Lmaj promast: -4; WT yeast gro inh: 12; ROMK mod: -1.3; Cl transport mod: -0.21; Calpain2 inh: 55*

How did O=C(NN1CCN(Cc2ccccc2Cl)CC1)c1ccc(Cl)cc1 do in these assays?
Lmaj promast: 16; WT yeast gro inh: -13; ROMK mod: -0.76; Cl transport mod: -0.23; Calpain2 inh: -1

Results for COc1ccc(CNC(=O)c2ccc(C(C)C)cc2)cc1 ?
Lmaj promast: -6; WT yeast gro inh: 2; Cl transport mod: -0.58; Calpain2 inh: 34

How did CCn1c2ccccc2c2cc(NC(=O)COC(=O)c3cccc(S(=O)(=O)NC)c3)ccc21 do in these assays?
Lmaj promast: 66*; WT yeast gro inh: -23; ROMK mod: -0.83; Cl transport mod: -0.87; Calpain2 inh: 26

Results for CCOC(=O)C1(Cc2ccc(OC)cc2)CCN(C(=O)CCn2cccn2)CC1 ?
Cl transport mod: 0.011; Calpain2 inh: -17

How did O=C(NC(=S)Nc1ccc(N2CCCCC2)c(Cl)c1)c1ccc2c(c1)OCCO2 do in these assays?
Lmaj promast: 49; WT yeast gro inh: 8; ROMK mod: -0.097; Cl transport mod: -0.89; Calpain2 inh: -13

How did CCCCn1c(/C=C/c2ccco2)nc2ccccc21 do in these assays?
Lmaj promast: 63*; WT yeast gro inh: 35; Cl transport mod: -1.4; Calpain2 inh: -120

How did CCN(CC)C(=O)CSC1=C(C#N)C(c2ccco2)C(C(=O)OCCOC)=C(C)N1 (stereo not given) do in these assays?
Lmaj promast: -1; WT yeast gro inh: -9; ROMK mod: 0.27; Cl transport mod: -0.061; Calpain2 inh: -5

How did O=c1c(Cc2ccccc2)c(O)ccn1Cc1ccco1 do in these assays?
Lmaj promast: -7; WT yeast gro inh: 5; ROMK mod: -0.98; Cl transport mod: 0.24; Calpain2 inh: 2

What do the screens show for `NS(=O)(=O)c1ccc(NC(=O)Cc2c(F)cccc2Cl)cc1`?
Lmaj promast: -5; WT yeast gro inh: -16; Cl transport mod: 1.4; Calpain2 inh: -8
